aSyn UTR act: Activators via SNCA 5'UTR binding, MLPCN; 300,000 tested, 7.1% active; AID 1814, 2009; alpha-synuclein 5'UTR reporter, activators screen; activity score, % (tested at 7.5 µM), hits read low; in the data active means activity score below about -60%
* marks the source's active call; other numbers are inactive results. A selection follows.

How did N/C(=N\OC(=O)CCCc1ccccc1)c1ccccn1 do in these assays?
aSyn UTR act: -68.6*

Results for O=C(N/N=C/c1cccnc1)c1ccc2c(c1)OCCO2 ?
aSyn UTR act: -82.4*

How did Cc1ccc(C)c(NC(=S)c2ccccn2)c1 do in these assays?
aSyn UTR act: -113.7*

How did CCOc1ncccc1C(=O)OCC(=O)c1cc(C)n(Cc2ccco2)c1C do in these assays?
aSyn UTR act: -115.0*

What do the screens show for `Cc1ccc(OC(=O)c2sc3ncn(C)c(=O)c3c2C)cc1`?
aSyn UTR act: -120.2*

How did CC(=O)c1sc(Nc2nc3ccc(F)cc3s2)nc1C do in these assays?
aSyn UTR act: -216.3*

What do the screens show for `O=C(/C=C/c1ccccc1)NCCc1ccccc1`?
aSyn UTR act: -153.8*

How did c1ccc(-c2cc3c(ccc4nonc43)nn2)cc1 do in these assays?
aSyn UTR act: -96.4*

How did COc1ccc(-c2nc(SC)n(C(=O)c3ccco3)n2)cc1 do in these assays?
aSyn UTR act: -129.9*

What do the screens show for `O=c1oc2ccc(Cl)cc2nc1/C=C(\O)c1cccs1`?
aSyn UTR act: -107.6*

What do the screens show for `O=C(COc1ccccc1[N+](=O)[O-])N/N=C/C=C/c1ccco1`?
aSyn UTR act: -73.2*

What do the screens show for `Cc1c(/C=C/C(=O)c2ccc(O)cc2)cnn1C`?
aSyn UTR act: -145.7*

Results for Cc1ccc(NC(=S)NCCCN2CCOCC2)cc1 ?
aSyn UTR act: -63.5*

Results for Cc1ccccc1NC(=O)C(=O)c1cn(C)c2ccccc12 ?
aSyn UTR act: -132.7*

What do the screens show for `CCOC(=O)C1CCCN(C(=O)CC(C)c2ccccc2)C1` (stereo not drawn)?
aSyn UTR act: -114.6*

How did O=c1c(C=NCc2ccccc2)c(NCc2ccccc2)nc2ccccn12 do in these assays?
aSyn UTR act: -65.6*

What do the screens show for `COc1ccc(-c2cn3c(n2)CCC3)cc1`?
aSyn UTR act: -90.9*

How did O=C(NCc1ccco1)c1cc(-c2ccccc2)on1 do in these assays?
aSyn UTR act: -161.4*

What do the screens show for `NS(=O)(=O)c1cccc(NC(=S)NC(=O)C23CC4CC(CC(C4)C2)C3)c1`?
aSyn UTR act: -62.3*

How did CCCCC(=O)Nc1ccc(C(=O)Nc2ccc(OC)cc2[N+](=O)[O-])cc1 do in these assays?
aSyn UTR act: 60.6

Results for Cc1nc(C)c(-c2csc(Nc3cccc(O)c3)n2)s1 ?
aSyn UTR act: -155.7*

What do the screens show for `O=C(COC(=O)c1ccccc1Nc1ccc(SC(F)F)cc1)NCc1ccco1`?
aSyn UTR act: -90.8*

Results for O=C(Nc1nc(-c2ccco2)cs1)c1ccccc1 ?
aSyn UTR act: -180.6*

What do the screens show for `Cn1c(/C=C/c2ccc(Cl)cc2)nc2ccccc2c1=O`?
aSyn UTR act: -180.6*

What do the screens show for `Cc1ccccc1OCc1nc(-c2cccnc2)no1`?
aSyn UTR act: -70.6*

How did O=C(NCC1CCCO1)c1cc2c(s1)CCC2 (stereo not drawn) do in these assays?
aSyn UTR act: -122.3*

What do the screens show for `CC(C)c1ccc(N(CC(=O)NCCSC(C)(C)C)S(C)(=O)=O)cc1`?
aSyn UTR act: -83.5*

Results for O=C(Nc1ccccc1Cl)c1ccc2nc(N3CCOCC3)sc2c1 ?
aSyn UTR act: -98.8*

What do the screens show for `COC1=C(Nc2ccc(O)cc2)C(=O)c2ccccc2C1=O`?
aSyn UTR act: -109.5*

What do the screens show for `O=C(O)CCCN1C(=O)/C(=C/c2ccc(-c3nc4ccccc4s3)o2)SC1=S`?
aSyn UTR act: -75.6*

Results for CC(=O)c1ccc(NC(=O)C(C)Sc2nnc(C3CCCCC3)o2)cc1 (stereo not drawn) ?
aSyn UTR act: -127.9*

What do the screens show for `C=CCc1c(C)nc2c(-c3ccccc3)cnn2c1N1CCOCC1`?
aSyn UTR act: -175.0*

How did CCOC(=O)C/C(C)=N/NC(=O)c1cccs1 do in these assays?
aSyn UTR act: -131.3*

How did c1ccc(N2CCN(c3cnc4ccccc4n3)CC2)cc1 do in these assays?
aSyn UTR act: -76.9*

Results for CCC1(c2ccc(Cl)cc2)NC(=S)N(c2ccc(C)cc2)N1 (stereo not drawn) ?
aSyn UTR act: -307.7*

How did COc1ccc(NC(=O)n2nc(OC(=O)c3cccs3)cc2N)cc1 do in these assays?
aSyn UTR act: -84.2*

Results for COC(=O)c1sccc1-c1ccc(C(=O)Nc2cccc(Cl)c2)o1 ?
aSyn UTR act: -124.9*

How did C=CCn1c(SCc2ccc(C#N)cc2)nnc1-c1cccc(OC)c1 do in these assays?
aSyn UTR act: 58.3

How did COc1ccc2c(C)c(C)c(=O)oc2c1OC do in these assays?
aSyn UTR act: -84.5*

How did COc1ccc2[nH]c(=O)c(CN(c3ccccc3OC)S(=O)(=O)c3ccccc3)cc2c1 do in these assays?
aSyn UTR act: -69.2*

Results for O=C(NC1CCCCC1)c1cc(-c2cccs2)on1 ?
aSyn UTR act: -160.9*

How did CCOc1ccc(N/C(C)=C/C(=O)c2ccc(C)o2)cc1 do in these assays?
aSyn UTR act: -78.6*

Results for Cc1ccc(-c2cnc(N)n2C)cc1C ?
aSyn UTR act: -71.2*

Results for Cn1c(CN2CCCC2)nc2cc(NC(=O)c3ccco3)ccc21 ?
aSyn UTR act: -115.8*

How did Cc1ccc(C(=O)Nc2cccc(C(F)(F)F)c2)cc1NC(=O)c1cnnc2ccccc12 do in these assays?
aSyn UTR act: 64.2

How did O=C(CSc1ccc(-c2cccs2)nn1)N1CCCCCC1 do in these assays?
aSyn UTR act: -71.5*

What do the screens show for `Cc1c(NC(=O)c2ccc([N+](=O)[O-])o2)cccc1-c1nc2ncccc2o1`?
aSyn UTR act: -228.1*

Results for CSc1nccc(N/N=C/c2ccccc2)n1 ?
aSyn UTR act: -157.7*

Results for Cc1ccc(C(=O)N/C(=C\c2ccc(-c3ccc(Cl)cc3)o2)C(=O)NCCCN(C)C)cc1 ?
aSyn UTR act: 56.8

What do the screens show for `Cc1ccc(-c2noc(CCCc3ccccc3)n2)cc1`?
aSyn UTR act: -76.8*

What do the screens show for `O=C1OC(c2ccc(Cl)cc2)/C(=C(/O)c2ccccc2)C1=O` (stereo not drawn)?
aSyn UTR act: -66.5*

What do the screens show for `Cc1nn(C)cc1/C=C/C(=O)c1ccccc1`?
aSyn UTR act: -110.5*

What do the screens show for `CCOc1ccc(N=C(C)C2=C(O)c3ccccc3C2=O)cc1`?
aSyn UTR act: -122.7*

How did CCc1ccc(NC(=O)c2noc3c2CCc2ccccc2-3)cc1 do in these assays?
aSyn UTR act: -95.3*

How did O=C(CC1Sc2ccccc2NC1=O)c1ccc(Br)cc1 (stereo not drawn) do in these assays?
aSyn UTR act: -218.0*

Results for Nc1ccc2nc(-c3ccccc3)cnc2c1 ?
aSyn UTR act: -76.2*

How did Cc1cc(-c2csc(NC(=O)c3cccc(S(=O)(=O)N(C)C)c3)n2)c(C)n1-c1ccccc1 do in these assays?
aSyn UTR act: -83.2*

Results for CCOC(=S)SCC(=O)Nc1nc(-c2ccc(Br)cc2)cs1 ?
aSyn UTR act: 69.9

What do the screens show for `Cc1ccc(-n2nc(C)c3c(C)cc(=O)[nH]c32)cc1`?
aSyn UTR act: -68.7*

How did O=C(CSc1nnc(-c2ccco2)o1)c1ccc[nH]1 do in these assays?
aSyn UTR act: -158.0*

Results for CCOc1ccc(OCCOc2ncnc3ccccc23)cc1 ?
aSyn UTR act: -70.4*

How did Cn1c(C(=O)Nc2ccccc2)cc2sccc21 do in these assays?
aSyn UTR act: -171.7*

What do the screens show for `COc1ccc(NC(=O)c2cc3ccccc3o2)cc1OC`?
aSyn UTR act: -149.7*

High-throughput results (PubChem BioAssay)
